# PubChem BioAssay
# Values without a mark were called inactive. The rule behind the calls is not given here.
# Molecular target: Pantothenate synthetase (Mycobacterium tuberculosis (strain ATCC 25618 / H37Rv)) (UniProt P9WIL5)
# Test: Coupled enzyme confirmation of inhibitors against recombinant Mtb PanC (AID 375);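 note: 0% = full reaction with vehicle and 100% = no enzyme background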
# Conditions: coupled enzyme assay; at 10 µM, stronger effect = higher value
# Chain of Pantothenate synthetase (Mycobacterium tuberculosis (strain ATCC 25618 / H37Rv)) (P9WIL5 whole entry, looked up): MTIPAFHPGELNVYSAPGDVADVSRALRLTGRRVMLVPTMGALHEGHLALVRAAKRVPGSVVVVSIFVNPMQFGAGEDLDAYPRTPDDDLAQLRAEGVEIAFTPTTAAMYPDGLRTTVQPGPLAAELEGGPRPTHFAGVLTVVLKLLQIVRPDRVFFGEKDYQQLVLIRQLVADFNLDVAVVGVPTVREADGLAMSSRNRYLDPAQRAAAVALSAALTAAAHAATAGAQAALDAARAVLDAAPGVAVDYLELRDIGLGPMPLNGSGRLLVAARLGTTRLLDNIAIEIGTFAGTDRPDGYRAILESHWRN
row,SMILES,inhibition
1,Cc1cccc(N2CCN(Cc3c(C)n(C)n(-c4ccccc4)c3=O)CC2)c1C,0%
2,CCN1CCN(Cc2c(C)[nH]c3ccc(OC)cc3c2=O)CC1,1%
3,CN(Cc1ccccc1)C(=O)c1cc(-c2ccc(Br)cc2)on1,0%
4,CCOc1cc(C(=O)NCc2nnc(SCC(=O)OC)n2C)cc(OCC)c1OCC,2%
5,O=C(COc1ccccc1F)NC1CC1,3%
6,Cc1nc2sc(C(c3ccccc3)N3CCN(c4ccccc4F)CC3)c(O)n2n1 (configuration not stated),0%
7,O=C(Cc1c(O)c2ccccc2[nH]c1=O)NCc1ccc(F)cc1,0%
8,Cc1cc(=O)n2nc(N3CCC(C(=O)N4CCN(Cc5ccccc5)CC4)CC3)sc2n1,2%
9,COc1cccc(CNC(=O)Cn2c(=O)oc3ccccc32)c1OC,0%
10,CCN(CC)c1ccc(NC(=O)CN2CCN(CC(=O)Nc3ccccc3F)CC2)cc1,1%
11,O=C(Nc1cc(C(F)(F)F)ccc1Cl)C1CCN(c2nnc(-n3cccc3)s2)CC1,3%
12,CCN1CCN(c2nc(C)nc3c2sc(=S)n3C)CC1,0%
13,CC(C)(Oc1ccc(Cl)cc1)C(=O)NCc1ccncc1,3%
14,CC1CC(C)CN(CC(=O)Nc2ccc(S(N)(=O)=O)cc2)C1 (configuration not stated),0%
15,COc1cc(C(=O)N2CCN(c3cc(Cl)ccc3Cl)CC2)cc(OC)c1OC,1%
16,O=C(CSc1nccn1-c1cccc(Cl)c1)NC1CCCC1,0%
17,COc1ccccc1C1C(C#N)=C(N)Oc2cc(C)n(Cc3ccccn3)c(=O)c21 (configuration not stated),1%
